Source: PubChem
Most compounds without a hit are left out; they make up all but 19% or so of the library.
HT1080 IDH1KD tx – toxicity to HT-1080 IDH1 knockdown cells (counter line) | actives 2% (n = 360,000) | HT-1080 IDH1 knockdown viability, ATP luminescence, 48 h | Potency, µM (highest dose often 46.1 µM), without a hit: top-dose activity, negative = toxicity, most hits filed as cytotoxic;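 further: potency means the concentration at half of the fitted maximal effect; 0% = DMSO wells and -100% = cell-free medium wells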
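IDH1KD HT-1080 cells, 750/well, RPMI + 5% FBS; compound pinned after 2 h settling; 48 h, 37 °C; CellTiter-Glo luminescence; % activity normalised to DMSO and no-cell wells; curves fitted, classed by r2 and efficacy.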
IL-1B inflam inh – inflammasome signaling inhibition, IL-1 beta readout. THP-1 LPS/ATP IL-1B secretion, AlphaLISA, 16 h; stronger effect = lower value. activity change, % at 57.5 µM. actives 4.7% (n = 360,000); in the data active means activity change below about -50%; inconclusive means mostly about -30% to -49%
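THP-1 cells pretreated 1 hr with compounds (up to 57.5 uM final), then stimulated with LPS (250 ng/mL final) plus ATP (1.25 mM final); secreted IL-1B measured by AlphaLISA after 16 hr, decreased signal indicating inhibition.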
DT40 TDP1 CPT – DT40-hTDP1 cell growth loss with CPT. chicken DT40 Tdp1-/-;hTDP1 cells + 20 nM CPT, ATP luminescence, 48 h. Potency, µM (highest dose often 46.2 µM), inactives show top-dose activity change, negative = growth inhibition, most hits filed as inhibitors. actives 12% (n = 420,000); further: potency means the concentration at half of the fitted maximal effect; nearly all actives have a fitted effect of over 55% in size
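Chicken DT40 Tdp1-/- cells stably complemented with human TDP1 were seeded at 400 cells/well in medium containing 20 nM camptothecin, exposed to pin-transferred compounds, and grown at 37 °C for at least 48 hr. Viability was read as ATP luminescence.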
TDP1 cell noCPT – qHTS for Inhibitors of human tyrosyl-DNA phosphodiesterase 1 (TDP1): qHTS in cells in absence of CPT | AID 686978, 2013 | actives 15% (n = 420,000) | Potency, µM (series often up to 46.2 µM), inactives show at the highest dose activity change, negative = growth inhibition, hits mostly inhibitors | DT40 Tdp1-/- hTDP1 cells, no CPT, ATP luminescence, 48 h; further: potency means the concentration at half of the fitted maximal effect; nearly all actives have a fitted effect of over 55% in size
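Seeded 400 DT40-hTDP1 cells/well (vehicle DMSO, no 20 nM CPT); pinned compounds; ≥48 hr at 37 °C; CellTiter-Glo luminescence as viability measure.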
HT1080NT lethal – kills 2HG-producing HT-1080-NT fibrosarcoma cells; actives 1.6% (n = 360,000); AID 686970; Potency, µM (highest dose often 46.1 µM), for the others: at the top dose activity, negative = less viability, usual class: cytotoxic; HT-1080-NT fibrosarcoma viability, CellTiter-Glo ATP luminescence, 48 h;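 further: NT is the 2HG producing partner of a matched IDH1 knockdown line; potency means the concentration at half of the fitted maximal effect; 0% = DMSO-treated cells and -100% = media-only wells without cells; nearly all actives have a fitted effect of over 55% in size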
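A 48-hour cytotoxicity screen used HT-1080-NT cells plated 2 hours before compound delivery. ATP-based CellTiter-Glo luminescence measured viability, normalized to DMSO and no-cell controls.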
Active calls of the source: *; i = inactive; ? = inconclusive; . = not tested or not shown; [ ] = another dose, or the depositor's remark. Unless noted, the call rests on the fitted dose curve; in most records, active means well fitted curve in the direction sought with a large enough effect; inconclusive means small, poorly fitted or top-dose-only effect, or another doubt; inactive means no such curve, though single readings can be large; an effect the other way counts as inactive or inconclusive. Unless noted, on the % scale 0 is the no-effect control and ±100 the full control effect.

SMILES | HT1080 IDH1KD tx | IL-1B inflam inh | DT40 TDP1 CPT | TDP1 cell noCPT | HT1080NT lethal
CN(C)c1ccc(C(=S)N2CCN(S(=O)(=O)c3ccccc3)CC2)cc1 | -8% | -11 | -21% | ? | -10%
COc1ccc(C2(C(=O)Nc3ccc(C)cc3)CCOCC2)cc1 | 17% | 17 | -5% | -25% | 6%
Cc1occc1C(=O)NNS(=O)(=O)c1ccc([N+](=O)[O-])cc1 | 16% | 3 | -11% | -1% | ?
Cc1ccc2nc(C)c(C(=O)NN=C3CCN(C)CC3)n2c1 | 5.2µM* | 65 | 6% | 8% | 5.2µM*
CC(C)(C)c1cc(NC(=O)Nc2ccccc2)no1 | 3% | -54* | ? | -24% | 8%
COc1ccc(N2CCN(Cc3nc(-c4ccc(C)cc4)no3)CC2)cc1 | . | . | ? | 23µM* | .
CC1CN(CC(O)COC2CCC(C(C)(C)C)CC2)CC(C)O1 (stereo unspecified) | -3% | 17 | ? | -25% | 0%
O=C1CC(Sc2ncccn2)C(=O)N1c1ccccc1 (stereo unspecified) | 3% | -3 | 14µM* | ? | 5%
CCCCN(C(=O)c1cnccn1)c1c(N)n(CCC)c(=O)[nH]c1=O | 6% | 17 | -4% | 5% | 6%
Cn1cc(C(=O)CCl)c2ccccc21 | ? | -100* | 2.3µM* | 4.6µM* | ?
COc1ccc(C(=O)Nc2nc(-c3ccc(Br)cc3)ns2)cc1 | . | . | -15% | ? | .
CCNC(=S)NN=C1c2ccccc2-c2ccccc21 | -3% | ? | 3.7µM* | 3.7µM* | -15%
Cc1ccc(C(=O)c2c(N)c(-c3nc(-c4ccc5c(c4)OCO5)cs3)c3ccccn23)cc1C | . | . | -10% | -26% | .
CCCC1=Nc2cc(C(=O)NCc3ccc(OC)cc3)ccc2Sc2ccc(C)cc21 | . | . | 15µM* | 9.2µM* | .
O=C(C[C@@H]1C/C=C\CCC(=O)OC[C@@H]2CCCN2C1=O)N[C@H](CO)Cc1ccccc1 | 2% | 15 | 20% | 2% | 3%
COc1ccccc1Cn1c(CNS(=O)(=O)c2ccc(C(C)C)cc2)nc2cccnc21 | . | . | ? | 23µM* | .
O=C(Nc1ccccc1C(=O)OCc1cc(=O)n2ccsc2n1)c1cccc(F)c1 | . | . | 18µM* | 12µM* | .
Cc1ccc(NC(=O)/C(C#N)=C/c2cc(C)n(-c3ccc(Br)cc3)c2C)cc1C | . | . | 4.6µM* | 5.8µM* | .
CCc1nnc(NC(=O)c2nc(Cl)ccc2Cl)s1 | 28% | -1 | -4% | 3% | 29%
Cc1cccc(-n2ccnc2SCC(=O)Nc2cccc(S(=O)(=O)NC3=NCCC3)c2)c1C | -8% | 7 | ? | ? | -5%
Cn1cccc1/C=N/NC(=O)Cc1cccc2ccccc12 | ? | 34 | ? | 12µM* | -14%
COc1ccc(NS(=O)(=O)c2ccc3c(c2)N(C(C)=O)CCS3)cc1 | -1% | 3 | ? | ? | -29%
Cc1ncc2c(c1CNC(=O)/C=C/c1cccs1)CCN(C(=O)C1CC(=O)OC13CCCCC3)C2 (stereo unspecified) | . | . | 8%[9.04 µM] | -9% | .
CCOc1ccccc1-c1cnc(NC)cn1 | 10% | -6 | ? | -13% | ?
CCOC(=O)c1ccc(NC(=O)Nc2cc3c(cc2N2CCCC2)n(C)c(=O)n3C)cc1 | . | . | ? | 23µM* | .
SMILES | HT1080 IDH1KD tx | IL-1B inflam inh | DT40 TDP1 CPT | TDP1 cell noCPT | HT1080NT lethal
Cc1ccc(NC(=O)CCCn2c(=O)c3cccn3c3cccnc32)c(C)c1 | . | . | 9% | -6% | .
O=C(CN1C(=O)NC(CCc2ccccc2)C1=O)Nc1ccccc1C(F)(F)F (stereo unspecified) | 1% | -1 | -1% | 4% | -1%
CC(=O)Nc1ccc(N2CC(C)(C)C2=O)cc1 | 6% | -3 | 2% | -9% | 0%
COc1ccc(NC(=O)c2ccco2)cc1NC(=O)c1cc2ccccc2o1 | 2% | 11 | 23µM* | 15µM* | 14%
Cc1c(C(=O)Nc2ccc(F)cc2)oc2ccc(S(=O)(=O)N3CC(C)CC(C)C3)cc12 (stereo unspecified) | -11% | 40 | 18µM* | 15µM* | 0%
O=C(c1cccc(S(=O)(=O)N2CCN(c3ccc(F)cc3)CC2)c1)N1CCCC1 | -9% | -9 | ? | ? | -5%
COc1ccc(CNCCCSc2ncccn2)c(OC)c1 | -4% | -7 | -2% | ? | 0%
CC(C)c1nnc(NC(=O)COc2ccccc2[N+](=O)[O-])s1 | 3% | -16 | 8% | 0% | 2%
O=C(c1ccco1)N1CCN(c2ccc([N+](=O)[O-])cc2F)CC1 | -1% | 8 | ? | -16% | -17%
O=C(CN(C(=O)c1cc2c(s1)CCC2)C1CCCC1)NCc1cccs1 | 5%[9.24 µM] | ? | 8.2µM* | 18µM* | -7%
CCCCn1nc(C(=O)Nc2cc(C(F)(F)F)ccc2N2CCOCC2)ccc1=O | -8% | -26 | 23µM* | 3.7µM* | -14%
O=C(/C=C/[C@H]1O[C@@H](n2cnc3c(NC(=O)c4ccccc4)ncnc32)[C@H](O)[C@@H]1O)NCCCc1ccccc1 | 12% | -25 | -8% | -8% | 1%
CC(=O)OC1(C(C)=O)CCC2C3CC(C(F)(F)F)C4=CC(=O)CCC4(C)C3CCC21C (stereo unspecified) | 21µM* | -94* | ? | 13µM* | 18µM*
CC(C)c1nn(-c2cc(C(F)(F)F)ccn2)c(=O)o1 | 4% | 6 | 1% | -1% | -3%
COc1cccc(C2C(C(=O)Nc3ccccc3OC)=C(C)Nc3nc4ccccc4n32)c1 (stereo unspecified) | . | . | ? | 15µM* | .
CCOCCn1ccc2c(OCC(=O)Nc3ccc(C(N)=O)cc3)cccc2c1=O | . | . | ? | 15µM* | .
Cc1nc(SCC(=O)NC(C)(C#N)C2CC2)c2c(-c3cccs3)csc2n1 (stereo unspecified) | 1% | -59* | ? | ? | -15%
COc1ccc(-c2cc(C(F)(F)F)nc(N3CCCCCC3)n2)cc1 | 10% | 24 | -10% | -20% | 8%
Fc1ccc(CSc2ccc3nnc(-c4cccnc4)n3n2)cc1 | 0% | ? | 16µM* | 16µM* | -4%
CCC(CC)C(C(=O)NCc1ccccc1)N(C)Cc1ccc(Cl)c(Cl)c1 (stereo unspecified) | ? | -10 | 21µM* | 15µM* | ?
Cc1cc(C)nc(NS(=O)(=O)c2ccc(NS(=O)(=O)c3ccsc3)cc2)n1 | 1% | 0 | 6% | 5% | 0%
